# This is part of a sample that, as a whole, favours compounds with a hit. Of some 83,000 tested, about 20% had one in any assay.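 Cells were grown in 96-well plates and exposed to the test compound at a single concentration for 48 hours; results are reported as percent growth, with values below 10 considered active.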 Values without a mark were called inactive. Active and inactive are the calls of the source.
# Key:
# Assay in all cases: NCI-60 one-dose screen, 48 h (100 = growth as untreated, 0 = no growth, -100 = all killed)
# Details in all cases: 10 µM unless noted
# NCI-H23 lung = test system: NCI-H23 lung
# NCI-H226 lung = test system: NCI-H226 lung
# NCI-H322M lung = test system: NCI-H322M lung
# HOP-62 NSCLC = test system: HOP-62 NSCLC
# NCI-H460 lung = test system: NCI-H460 lung
# HOP-92 NSCLC = test system: HOP-92 NSCLC
# NCI-H522 lung = test system: NCI-H522 lung
# A549/ATCC NSCLC = test system: A549/ATCC NSCLC
# 786-0 renal = test system: 786-0 renal
# COLO 205 colon = test system: COLO 205 colon
# DU-145 prostate = test system: DU-145 prostate
# K-562 leukemia = test system: K-562 leukemia
# MALME-3M melanoma = test system: MALME-3M melanoma
# MDA-MB-231 breast = test system: MDA-MB-231 breast
# RXF 393 renal = test system: RXF 393 renal
# SF-268 CNS = test system: SF-268 CNS
# SF-295 CNS = test system: SF-295 CNS
# SF-539 CNS = test system: SF-539 CNS
# UACC-257 melanoma = test system: UACC-257 melanoma
# M14 melanoma = test system: M14 melanoma
SMILES,growth (NCI-H23 lung),growth (NCI-H226 lung),growth (NCI-H322M lung),growth (HOP-62 NSCLC),growth (NCI-H460 lung),growth (HOP-92 NSCLC),growth (NCI-H522 lung),growth (A549/ATCC NSCLC),growth (786-0 renal),growth (COLO 205 colon),growth (DU-145 prostate),growth (K-562 leukemia),growth (MALME-3M melanoma),growth (MDA-MB-231 breast),growth (RXF 393 renal),growth (SF-268 CNS),growth (SF-295 CNS),growth (SF-539 CNS),growth (UACC-257 melanoma),growth (M14 melanoma)
O=C(Nc1ccc(Br)cc1F)c1cc(Br)ccc1O,0.13% (active),-1.23% (active),-4.81% (active),13%,3.37% (active),-14.6% (active),-7.77% (active),8.21% (active),7.72% (active),85.6%,20.9%,10.3%,-26.4% (active),-38.1% (active),-8.01% (active),14.5%,-59.7% (active),9.41% (active),-17.2% (active),8.04% (active)
COc1ccc(/C=N/Nc2cc(=O)[nH]c3ccc(C)cc23)cc1,70%,81.5%,86.8%,86.3%,103%,88%,75.2%,91.3%,105%,106%,105%,79.5%,114%,126%,95.4%,115%,96.2%,101%,105%,86.3%
CSc1nc2ccc(C)cc2cc1/C=N/O,99.4%,76.7%,94.3%,82.8%,91.1%,72.2%,75.7%,71.8%,89.9%,102%,93%,94.7%,108%,83.5%,87.3%,83.1%,101%,91.1%,80.6%,87.8%
CNC(=O)c1[nH]cc(-c2ccccc2)c1-c1cc(OC)c2c(c1OC)OCO2,104%,94.6%,103%,94.5%,108%,96.7%,87.9%,96.7%,94.8%,102%,106%,98.7%,105%,96.2%,94.1%,93.6%,106%,102%,101%,98.3%
Cc1nc2cnc(N)c(C#Cc3cncc(C(=O)Nc4ccc(CN5CCN(C)CC5)c(C(F)(F)F)c4)c3)c2nc1C,-9.47% (active),3.74% (active),-5.35% (active),11.9%,4.26% (active),-39% (active),4.74% (active),2.19% (active),35%,-17.5% (active),8.22% (active),7.33% (active),-40.5% (active),-12.3% (active),-68.3% (active),8% (active),36%,-23.3% (active),-25.8% (active),-55.6% (active)
COc1ccc(/C=C(\C#N)n2nnc3c(F)cccc32)cc1,18%,45%,37.9%,28.7%,2.99% (active),21.4%,11.6%,35.6%,15.9%,-6.97% (active),2.45% (active),12.1%,36.8%,21%,-21.3% (active),39.7%,5.51% (active),-27.4% (active),62.6%,-16.2% (active)
OC(c1ccccc1)C(NC(Cc1ccccc1)c1ccccc1)c1ccccc1 (stereo not given),81.8%,82.1%,93.2%,88%,91.7%,65.3%,67.1%,73.3%,81.4%,101%,98.7%,82.5%,91.9%,78.7%,102%,86.8%,93.1%,96.7%,91.6%,91.8%
CCCCNC(=O)Oc1ccc(/C(=C(\C)c2ccc(Cl)cc2)c2ccc(OCCN(CC)CC)cc2)cc1,85.6%,103%,87.9%,74.3%,72.6%,67.2%,98.4%,61.6%,59.2%,63.3%,81.7%,8.22% (active),65.1%,70.2%,79.4%,65.5%,85.2%,71.7%,-1.69% (active),22.6%
O=C(CCCCCCSc1nc(-c2ccccc2)cc(-c2ccccc2)n1)NO,27.6%,56%,45%,29.5%,24.4%,7.75% (active),-0.297% (active),27.4%,65%,25.7%,36.3%,11.3%,14.3%,40.8%,6.08% (active),62.3%,41.7%,53.1%,29%,31.7%
Cc1nc2nc(SCC(=O)O)[nH]c2c(=O)[nH]1,98.8%,101%,105%,96.7%,104%,95.3%,78.6%,86.6%,104%,109%,113%,94.9%,112%,110%,109%,108%,97.9%,97.6%,96.7%,102%
CCCCCCNC(=O)Oc1ccc(/C(=C(\C)c2ccc(Cl)cc2)c2ccc(OCCN3CCCCC3)cc2)cc1,48.5%,91.2%,84.9%,68.5%,23.8%,47.6%,69.1%,48.9%,23.7%,-35.8% (active),69.3%,1.22% (active),31.6%,53.4%,24.1%,56.6%,48.2%,42.5%,18.6%,-33.5% (active)
CCOC(=O)c1c2c(n(-c3ccc(C#N)cc3)c1-c1ccccc1)C=CCC2,89.3%,96.5%,91.6%,83.3%,98.9%,98.4%,72.1%,91.1%,101%,87.2%,102%,70.7%,103%,91.6%,109%,96.8%,86.2%,114%,102%,93.5%
O=C(/C=C/c1sc(Cl)nc1Cl)c1ccc(F)cc1,94%,96.4%,100%,95.6%,102%,96.9%,86.6%,98.4%,95.8%,75.6%,92%,10%,79.3%,81.5%,93.3%,92.8%,95.7%,66.8%,95.9%,78.4%
CCCCn1c(=O)c(-c2cc(-c3ccc(Cl)cc3)nc(-c3ccc(Cl)cc3)c2)cc2cc(Cl)ccc21,105%,104%,96%,104%,108%,94.2%,99.3%,101%,106%,109%,112%,102%,104%,84.6%,118%,98.4%,103%,103%,96.1%,101%
O=C(Nc1ccc(-c2nc(-c3cccc(OCCN4CCOCC4)c3)c(-c3ccnc(Br)c3)[nH]2)cc1)c1ccccc1,13.3%,52.8%,47.4%,-1.45% (active),7.26% (active),23.2%,40.7%,21.9%,-39.4% (active),-25.2% (active),55.6%,0.946% (active),-21% (active),29.2%,-49.9% (active),38.9%,-70.9% (active),-39.8% (active),-0.153% (active),6.5% (active)
O=c1n(Cc2ccc3ccccc3c2)ccn1Cc1ccc2ccccc2c1,91%,91.5%,86.3%,66%,85.7%,83.1%,46.8%,82.9%,95.8%,96.1%,100%,106%,91.8%,91.4%,96.4%,84.7%,94.5%,87.7%,101%,93.3%
COc1cccc(OC)c1C(=O)N[C@@H]1C(=O)N2[C@@H]1SC(C)(C)[C@@H]2C(=O)O,103%,107%,95.6%,103%,112%,44.9%,88.7%,105%,95.6%,107%,115%,110%,93.9%,102%,125%,109%,105%,108%,103%,97.9%
COc1ccc(S(=O)(=O)n2cc(C3OC(c4cc(OC)c(OC)c(OC)c4)=NN3C(C)=O)c3ccccc32)cc1OC (stereo not given),79.5%,93.2%,98%,78.1%,97.1%,63.9%,84%,98.3%,86.3%,127%,145%,64.4%,104%,82.6%,89.3%,108%,93%,89.1%,87.9%,98.1%
CCCCCCn1c(-c2ccc(C(=O)O/N=C(\N)c3ccc(OC)cc3)cc2)nc(-c2ccccc2)c1-c1ccccc1,-63.9% (active),62.6%,69.4%,26.4%,-10.3% (active),-63% (active),-59% (active),-33.9% (active),-66.8% (active),-14% (active),-73.6% (active),-35.3% (active),-18.2% (active),-24% (active),-59.6% (active),3.04% (active),1.78% (active),-84.1% (active),48.3%,40.9%
Cc1nn(-c2ccccc2)c(-n2ccnc2)c1/C=N/Nc1nc(-c2ccc(F)cc2)cs1,58.1%,50.3%,88.8%,98.8%,83.3%,42.9%,73.6%,65%,106%,70.8%,87.5%,38.8%,83.2%,79.6%,88.5%,76.9%,77.3%,87.6%,75.6%,79.7%
CNc1nc2c(s1)C(c1cc(F)ccc1F)CC(=O)N2 (stereo not given),85.9%,84.8%,92.2%,69.1%,82.3%,85.5%,51.3%,87%,83.9%,83.7%,76.3%,18.5%,70.2%,69.6%,75.5%,79.3%,87.4%,53.8%,86.7%,47.3%
O=C(Nc1ccc(F)cc1F)c1cc(F)ccc1O,-6.29% (active),4.02% (active),-6.69% (active),16.4%,7.51% (active),-29.9% (active),-6.24% (active),18%,13.3%,81.1%,21.9%,9.5% (active),-25.7% (active),10.8%,2.57% (active),15.8%,6.99% (active),17.1%,-8.33% (active),25.6%
COc1cc(C(=O)c2cc(C)c3[nH]c4ccc(O)cc4c3c2C)cc(OC)c1OC,31.4%,53%,33.7%,40.1%,8.93% (active),32.2%,33.7%,22.7%,13.8%,7.01% (active),-13.4% (active),7.07% (active),-8.11% (active),28.3%,31.9%,24%,9.6% (active),1.71% (active),64.8%,22.3%
NCCOc1ncccc1/C=C1\C2C=CC=CC2C2C=CC(F)=CC12 (stereo not given),2.79% (active),-26.2% (active),64.5%,10.5%,-22% (active),28.9%,47.8%,-56.5% (active),1.24% (active),27.2%,6.22% (active),8.35% (active),39.2%,37.4%,39.9%,32.3%,-2.83% (active),11.1%,71.7%,18.8%
O=c1[nH]c2c(ccc3cnccc32)c2c1CCC2,-64.6% (active),-6.54% (active),-11.7% (active),-3.9% (active),-4.19% (active),-17.1% (active),-33.6% (active),14.9%,12.6%,-77.4% (active),-9.29% (active),14.6%,-59.2% (active),2.78% (active),-53.8% (active),-17.7% (active),-47.2% (active),-59.7% (active),6.08% (active),-77% (active)
C=C1C(=O)O[C@H]2[C@H]1CC/C(COC(=O)CSCC(=O)OC/C1=C/CC[C@@]3(C)O[C@H]3[C@H]3OC(=O)C(=C)[C@@H]3CC1)=C\CC[C@@]1(C)O[C@@H]21,58.1%,91.6%,90.7%,92.7%,73.9%,-16.9% (active),-69.7% (active),72.8%,7.49% (active),-54.9% (active),50.3%,9.77% (active),-10.3% (active),-16.8% (active),-86.3% (active),57.8%,88.1%,19.3%,9.23% (active),1.21% (active)
CCOc1c(B(O)O)cccc1-c1nc2ccc3[nH]ncc3c2c2c1CCCC2,60.1%,54.3%,109%,48.3%,42.1%,33.5%,55.2%,64.5%,47.7%,48.6%,66.9%,63.4%,101%,33.9%,-5.22% (active),58.6%,59.3%,18.6%,135%,120%

# From PubChem BioAssay (NCI)
